Each structure is given as a SMILES string. A number with no mark means an inactive call.

Data on nine molecules can be found in PubChem BioAssay.

This test is described as follows: cell viability in Huh7 cells, primary screen, cytotoxicity control for HCV replication inhibitor project, CellTiter-Glo luminescence, basal, 48 h (AID 1143).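 Further: Huh7 hepatoma cells carrying a hepatitis C replication reporter with no stimulus; test concentration not given here.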 Conditions: Huh7 HCV replicon, higher = more signal, called active from +8 up or from −8 down. For orientation: In ATP-based viability assays light output follows the ATP content of the culture.
On to `COCCOC(=O)N1C(=O)[C@@]2(c3cc(C#CC4(O)CCCCCC4)ccc31)[C@H](C(N)=O)[C@H]1C(=O)O[C@H](c3ccccc3)[C@H](c3ccccc3)N1[C@@H]2c1ccccc1OCCO`, for which the z-score is -6.12.
As to `C=CCN1C(=O)[C@@]2(O[C@@H](CCO)[C@H]([Si](C)(C)c3ccc(OC)cc3)[C@H]2C)c2cc(N3C(=O)c4ccccc4Oc4ccccc43)ccc21`, the z-score is -7.93.
For `C[C@]1(C(=O)NC2CC2)c2ccccc2C(=O)N(Cc2ccc(OC(F)(F)F)cc2)[C@H]1c1ccc(CO)cc1` the value was -0.0474.
The figure for `CC(C)(C)OC(=O)CC[C@]1(C(=O)N2CCOCC2)N=C(c2ccc(OCCCO)cc2)O[C@H]1c1ccccc1` is -1.37.
For `C=C[C@@H](C)[C@H](OC(=O)Nc1ccc(SC)cc1)c1ccc(OCCO)cc1` the value was -0.957.
As for `COC(=O)[C@@]1(Cc2ccc(OC)cc2)[C@H]2c3cc(C(=O)N4CCCC4)n(CCc4cc5ccccc5[nH]4)c3C[C@H]2CN1C(=O)c1ccccc1`, the z-score is -1.84.
For `C=CCNC(=O)[C@@H]1[C@H]2C(=O)O[C@H](c3ccccc3)[C@H](c3ccccc3)N2[C@H](c2ccc(OCCO)cc2)[C@@]12C(=O)N(C(=O)OCCOC)c1ccc(C#CC3=CCCCC3)cc12` the value was -2.81.
For `CC(C)C(CO)N1C(=O)[C@]2(C)C3C(=O)OCCC/C=C\[C@H]3OC23C=CCN(c2ccc(Cl)cc2)C(=O)[C@@H]13` (some centres undefined) the value was -0.199; for `C=CC[C@H](OC(=O)Nc1ccc(OC)cc1)c1ccc(O)c2ccccc12`, -4.26.
